The source made the active and inactive calls. The calls were made as follows: active = hit-call score of the fitted dose curve at least 0.9, where 1 is the maximum; inactive = score below 0.9.
Experiment: ATG_TAL_CIS: Attagene CIS-FACTORIAL HepG2 Assay for human TAL Basal Promoter (AID 2282966)
Details: HepG2 Attagene cis-factorial TAL promoter reporter; actives raise or lower the signal
Method: ATG_CIS is a cell-based, multiplexed-readout assay that uses HepG2, a human liver cell line, with measurements taken at 24 hours after chemical dosing in a 24-well plate.ATG_TAL_CIS is one of 52 assay component(s) measured or calculated from the ATG_CIS assay. It is designed to make measurements of mRNA induction, a form of inducible reporter, as detected with fluorescence intensity signals by Reverse transcription polymerase chain reaction (RT-PCR) and Capillary electrophoresis technology.Data from the assay component ATG_TAL_CIS was analyzed into 1 assay endpoint. This assay endpoint, ATG_TAL_CIS, was analyzed with bidirectional fitting relative to DMSO as the negative control and baseline of activity. Using a type of inducible reporter, measures of mRNA for gain or loss-of-signal activity can be used to understand the background control at the transcription factor-level as they relate to the gene . Furthermore, this assay endpoint can be referred to as a secondary readout, because this assay has produced multiple assay endpoints where this one serves a background control function. To generalize the intended target to other relatable targets, this assay endpoint is annotated to the background measurement intended target family, where the subfamily is internal marker.
Human liver HepG2 cells are transiently transfected with multiple reporter transcription units (MRTUs) in 6-well plates using FuGene 6 reagent (Roche; 3 ml FuGene/1 mg DNA). The MRTU constructs are regulated by a cis-regulating element (promoter). […] A major difference between the CIS and TRANS system is that in CIS activities of endogenous TFs are measured, whereas the TRANS assay evaluates changes in activities of exogenous, chimeric NR-Gal4 proteins. […] At the end of 24 hour incubation, total RNA was isolated using TriZol reagent (Invitrogen). The isolated RNA is then reverse-transcribed using oligo(dT) primer and Mo-MLV reverse transcriptase (Invitrogen) with DNAse I (Ambion) treatment for 30 min. The one-tenth of the produced cDNA was amplified by PCR using Taq DNA polymerase (Invitrogen) and two reporter sequence-specific primers. The PCR products were fluorescently labeled by primer extension with 6-arboxyfluorescein (6-FAM) 5'-labeled reporter sequence-specific primer (2 min at 95 C, 20 s at 68 C and 10 min at 72 C) and these products were digested with 5U of HpaI (New England Biolabs) for 2h at 37 C. The fragments were purified using Qiaquick PCR columns (Qiagen), analyzed on an ABI 3130xL genetic analyzer (Applied Biosystems) with peak positions identified by using a set of X-rhodamine (ROX)-labeled MapMarker1000 molecular weight standards (BioVentures). The raw capillary electrophoresis data was processed using Attagraph software (Attagene).

| SMILES | outcome |
| --- | --- |
| c1ccc2sc(SNC3CCCCC3)nc2c1 | inactive |
| CN(C1CCCCC1)C1CCCCC1 | inactive |
| COc1ccccc1N | inactive |
| N#Cc1ccncc1 | inactive |
| O=C(NC(=O)c1c(F)cccc1F)Nc1cc(Cl)c(OC(F)(F)C(F)C(F)(F)F)cc1Cl (stereo not given) | inactive |
| CC1(C)COP(Oc2ccccc2)OC1 | inactive |
| Oc1cccc(-c2ccccc2)c1 | inactive |
| O=NN1CCCCCC1 | inactive |
| CCOP(=O)(OCC)OC(=CCl)c1ccc(Cl)cc1Cl | inactive |
| Nc1nc(N)nc(Cl)n1 | inactive |
| OC[C@@H](O)[C@H]1O[C@@H]2O[C@H](C(Cl)(Cl)Cl)O[C@@H]2[C@H]1O | inactive |
| CC(C)(C1CCC(O)CC1)C1CCC(O)CC1 (stereo not given) | inactive |
| C1CN2CCN1CC2 | inactive |
| ClCCCCl | inactive |
| O=c1nc(O)n(Cl)c(=O)n1Cl | inactive |
| O=C(N[C@H]1CN2CCC1CC2)c1ccc2c(c1)OCCO2 | inactive |
| CC(C)CP(=S)(S)CC(C)C | inactive |
| CCN(CCO)CCO | inactive |
| O=C(CBr)c1ccc(O)cc1 | inactive |
| Cc1ccccc1OP(=O)(Oc1ccccc1C)Oc1ccccc1C | inactive |

| SMILES | outcome |
| --- | --- |
| c1cc[c]([Sb]([c]2ccccc2)[c]2ccccc2)cc1 | inactive |
| Cc1cc(Cl)ccc1N | inactive |
| CCOC(=O)Cc1ccccc1 | inactive |
| O=C(NC(=O)c1c(F)cccc1F)Nc1ccc(Cl)cc1 | inactive |
| C1CCC(C2CCCCC2)CC1 | inactive |
| CCOC(=O)OC1=C(c2cc(C)ccc2C)C(=O)NC12CCC(OC)CC2 (stereo not given) | inactive |
| CCCCC(CC)COC(=O)Cl (stereo not given) | inactive |
| CCN(N=O)C(N)=O | inactive |
| Cc1ccc2nc3sc(=O)sc3nc2c1 | inactive |
| CCOP(=S)(OCC)O/N=C(\C#N)c1ccccc1 | inactive |
| O=S(=O)(F)C(F)(F)C(F)(F)C(F)(F)C(F)(F)F | inactive |
| Cc1c([N+](=O)[O-])c(C)c([N+](=O)[O-])c(C(C)(C)C)c1[N+](=O)[O-] | inactive |
| O=S1(=O)OC(c2cc(Br)c(O)c(Br)c2)(c2cc(Br)c(O)c(Br)c2)c2ccccc21 | inactive |
| CC(=Cc1ccccc1)[N+](=O)[O-] | inactive |
| N#CS | inactive |
| Cl[C@H]1OCCO[C@@H]1Cl | inactive |
| OC(Cc1ccccc1Cl)(Cn1[nH]cnc1=S)C1(Cl)CC1 (stereo not given) | inactive |
| O=c1[nH]c(=O)n(Cl)c(=O)n1Cl | inactive |
| Brc1ccc(Br)cc1 | inactive |
| CCOC(=O)CC(=O)CCl | inactive |
